The values that follow come from PubChem BioAssay AID449762 (Southern Research Specialized Biocontainment Screening …, 2010).

Among all 330,000 compounds or so, about 1,900 (0.58%) were called active. About 4% were inconclusive and are not listed. Not all results are given here. Entries with a potency or affinity are not part of this list. A number with no mark means an inactive call. No stated cut-off is given here; in the data, inconclusive means inhibition above about 70% without an active follow-up result; inactive means below that.

The test in a line: M. tuberculosis growth inhibition, HTS (AID 449762).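 Further: bacterial growth assessed after seven days of incubation.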 The conditions noted are these: M. tuberculosis H37Rv growth inhibition, 7H9 media; at 25 µM; active compounds read high.
What is called inhibition is the relative decrease from the control value, in per cent. For `COc1ccc(-n2nnnc2S(=O)(=O)Cc2ccc(C(=O)O)cc2)cc1`, the inhibition was -3.99%.

For the molecule `COc1cc(OC)cc(-n2nnnc2SCC(=O)N2CCCC2)c1`, the inhibition was -5.03%.

As to `CCCCn1c(C)c(C(=O)O)c2cc(OC)c3ccccc3c21`, the inhibition is 17.8%.

`COc1cc(C(=O)NCCc2cn3ccc(C)cc3n2)cc(OC)c1OC`: the inhibition is -5.75%.

With `CN=c1scc(-c2cccs2)n1/N=C/c1ccccc1O`, the inhibition is -8.02%.

For `CN=c1scc(-c2ccccc2F)n1/N=C/c1ccc[nH]1`, the inhibition is 67.8%.

Regarding `C[C@H](CO)N1C[C@H](C)[C@@H](CN(C)Cc2ccc(C(=O)O)cc2)Oc2c(NS(=O)(=O)c3ccc(F)cc3)cccc2C1=O`, the inhibition was -2.1%.

In the case of `O=C(NCc1nnc(SCC(=O)N2CCOCC2)o1)c1c(F)cccc1Cl`, the inhibition was -6.01%.

Turning to `COc1cccc(OCC(=O)N(C)Cc2nc(-c3cccc(C)c3)no2)c1`, the inhibition is 1.4%.

Consider `COc1ccc(O)c(C(=O)c2cnn(C(=O)c3cccc(S(=O)(=O)N4CCOCC4)c3)c2)c1`, for which the inhibition was -2.2%.

For the molecule `CCN(CC(=O)NCc1cccs1)C(=O)c1ccc(-c2ccc(F)cc2)o1`, the inhibition was -1.53%.

Turning to `CCN(CC(=O)NCc1cccs1)C(=O)c1ccc(C)o1`, the inhibition is 2.46%.

In the case of `CCOc1ccc(S(=O)(=O)N2CCN(C(=O)CN3C(=O)NC4(CCCC4)C3=O)CC2)cc1`, the inhibition is -3.03%.

On to `Cc1oc(C(=O)Nc2ccc(C(=O)O)cc2)cc1COc1ccccc1`, for which the inhibition was -2.76%.

Regarding `Cc1ccc(OCc2cc(C(=O)Nc3ccccc3)oc2C)cc1`, the inhibition was 0.92%.

For `COc1ccc(CCNC(=O)c2cc(C(C)C)on2)cc1OC`, the inhibition was -0.84%.

As for `CCc1ccc2c(c1)C(O)(CC(=O)c1cccs1)C(=O)N2` (stereo not drawn), the inhibition is 10.1%.

Take `Cc1cccc2c1NC(=O)/C2=C\C(=O)c1cccs1`: the inhibition was -9.89%.

Consider `N#Cc1c(-c2ccccc2)c(-c2ccccc2)nn(CC(=O)NNC(=O)Nc2ccc(Cl)cc2)c1=O`, for which the inhibition was 3.84%.

For the molecule `N#Cc1c(-c2ccccc2)c(-c2ccccc2)nn(CC(=O)NNC(=O)Nc2ccccc2)c1=O`, the inhibition is -9.35%.

In the case of `COc1ccc(NC(=O)C23CC4CC(CC(Cl)(C4)C2)C3)cc1S(=O)(=O)N1CCOCC1`, the inhibition was 1.2%.

As for `COC(=O)Cc1ccc(NC(=O)c2ccc3c(c2)C(=O)N(Cc2ccco2)C3=O)cc1`, the inhibition was -5.45%.

In the case of `CCOC(=O)c1c(NC(=O)CC2SC(N)=NC2=O)sc(C)c1C` (stereo not drawn), the inhibition was 0.41%.

As for `O=S(=O)(NCCN1CCCC1)c1ccc(Br)cc1`, the inhibition is 0.37%.

As to `CCOc1ccc(-c2csc(Cn3c(CN4CCN(C)CC4)nc4ccccc4c3=O)n2)cc1`, the inhibition is 8.95%.

With `CN1CCN(Cc2nc3ccccc3c(=O)n2Cc2nc(-c3ccc([N+](=O)[O-])cc3)cs2)CC1`, the inhibition was 3.59%.

As for `CCCCN(C(=O)c1ccc(C#N)cc1)c1c(N)n(CCC)c(=O)[nH]c1=O`, the inhibition was -1.21%.

`O=C(CN1CCCCC1)NC(=O)NC1CCCCC1`: the inhibition was -4.76%.

With `COc1cc(O)cc2occ(-c3ccc(O)cc3)c(=O)c12`, the inhibition was -14.1%.

On to `Cc1nnc(SCC(=O)NC2CCCCC2)n1N`, for which the inhibition was 3.31%.

As to `Cc1ccc(NC(=O)C(C)Sc2nc(-c3ccccc3)cc(=O)[nH]2)cc1` (stereo not drawn), the inhibition is 14%.

Take `C=CCn1c(N)cc(=O)nc1SC(C)C(=O)Nc1ccc(C(=O)OCC)cc1` (stereo not drawn): the inhibition was 6.39%.

Regarding `CCc1ccccc1NC(=O)C1CCCN(c2nn3c(=O)cc(C)nc3s2)C1` (stereo not drawn), the inhibition was -6.18%.

For the molecule `O=C(COC(=O)c1cc(S(=O)(=O)N2CCOCC2)ccc1F)c1ccccc1`, the inhibition was 0.68%.

As to `O=C(Nc1cccc(NC(=O)c2cc([N+](=O)[O-])ccc2Cl)n1)c1cc([N+](=O)[O-])ccc1Cl`, the inhibition is 10.1%.

Turning to `CCc1cccc(NC(=O)C2CCN(c3ncnc4sc(C)c(C)c34)CC2)c1`, the inhibition is 22.6%.

For `Cc1sc2ncnc(N3CCC(C(=O)Nc4ccc(C#N)cc4)CC3)c2c1C`, the inhibition is 7.85%.

Take `COc1cc(-c2noc(C)c2C(=O)NCc2ccc(C)o2)cc(OC)c1OC`: the inhibition is 3.84%.

Take `CC(=O)c1c(C)[nH]c(C(=O)OCC(=O)NCc2cccs2)c1C`: the inhibition was 7.06%.

On to `CC(C)Nc1nc(NC(C)C)nc(N(C)C#N)n1`, for which the inhibition is 0.57%.

Regarding `CC(C)Nc1nc(NC(C)C)nc(N(C)C(N)=O)n1`, the inhibition is 1.68%.

For `C=CC[C@H](CC(=O)OC(C)(C)C)C(=O)OC[C@H]1CCCN1C(=O)[C@@H](CC=C)CC(=O)N(CCO)Cc1ccccc1`, the inhibition is -3.24%.

Take `C[C@H](NC(=O)c1[nH]cnc1C(=O)Nc1cccc(Cl)c1)c1ccccc1`: the inhibition is 48.7%.

As to `C[C@@H](NC(=O)c1[nH]cnc1C(=O)Nc1cccc(Cl)c1)c1ccccc1`, the inhibition was 56.8%.

For the molecule `O=C(CN(Cc1ccccc1)C(=O)CNS(=O)(=O)c1ccc(F)cc1)NCC1CCCO1` (stereo not drawn), the inhibition was -5.05%.

Turning to `Cc1nn(-c2ccccc2)c(Cl)c1/C=N/NC(N)=O`, the inhibition was -5.57%.

`Cc1nn(C)c(C)c1/C=C/C(=O)c1ccccc1`: the inhibition was 7.75%.

`O=C(c1cccc(C(F)(F)F)c1)c1c[nH]c(C(=O)NCCCN2CCOCC2)c1`: the inhibition is 2.14%.

For the molecule `Cc1cc(S(=O)(=O)Nc2ccc3cn[nH]c3c2)c(C)cc1Cl`, the inhibition was -3.66%.

Consider `O=C(Nc1ccc2[nH]ncc2c1)c1ccccc1Cl`, for which the inhibition is -3.21%.

For `O=Cc1cc(Br)c(OC(=O)N2CCOCC2)c(Br)c1`, the inhibition is 5.26%.

Turning to `Cc1ccc(-c2nn(-c3ccccc3)cc2CO)cc1`, the inhibition was 4.76%.

For `OCc1cn(-c2ccccc2)nc1-c1ccc(-c2nn(-c3ccccc3)cc2CO)cc1`, the inhibition is 0.63%.

For the molecule `CC(C)[C@]1(c2ccc(Cl)cc2)ON(c2ccccc2C(F)(F)F)C1=O`, the inhibition is 1.98%.

As for `O=C(CCc1nc2ccccc2c(=O)[nH]1)Nc1nnc(SCc2ccc(Cl)cc2)s1`, the inhibition is -0.53%.

For `Cn1ccnc1SCC(=O)NCC(=O)Nc1ccc(F)c(F)c1F`, the inhibition is 1.26%.

As to `c1ccc(-c2nc(NC3CCCC3)c3ccccc3n2)cc1`, the inhibition is 11.8%.

As for `c1ccc(CN2CCC(Nc3nc(-c4cccnc4)nc4ccccc34)CC2)cc1`, the inhibition is 10.5%.
